# Laboratory results reported in PubChem BioAssay.
# Calls of active or inactive are those of the source.
# Columns and labels:
# Albumin (Bos taurus) = Albumin (Bos taurus) (UniProt P02769); experiment: compounds binding labelled BSA control protein – biochemical, small-molecule microarray, Alexa647 label, 635/667 nm fluorescence, artefact control for SMM control protein annotation, profiling panel (AID 1118); conditions: BSA-A647 binding, fluorescence 635 nm, higher = more signal;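 further: score merges 667 nm emission intensity and signal-to-noise per printed compound spot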
# [1] = probe aXIP binding to arrayed compounds – biochemical, NeuroSMM set, 635/667 nm fluorescence, primary screen (AID 1119); conditions: small-molecule microarray, higher = more signal, called active from +8 up or from −8 down;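 further: probe is the protein aXip251-270 applied at 1 µg/mL to compound-printed slides; binding of probe to printed compounds measured as 667 nm fluorescence plus signal to noise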
# [2] = probe aNOTCH3 binding on compound microarray – biochemical, small-molecule microarray, 635/667 nm fluorescence, primary screen (AID 1120); conditions: higher = more signal;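 further: probe is a biotin-tagged antibody raised against NOTCH3 rather than NOTCH3 protein; score merges spot fluorescence near 667 nm with spot signal to noise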
# [3] = probe aNOTCH2 binding on compound microarray – biochemical, small-molecule microarray, 635/667 nm fluorescence, primary screen (AID 1121); conditions: higher = more signal;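 further: score merges feature fluorescence read at 667 nm with its signal to noise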
# [4] = biological target: Carbonic anhydrase 2 (Homo sapiens) (UniProt P00918); experiment: compounds binding carbonic anhydrase 2 – biochemical, small-molecule microarray, Alexa647-labelled CAII, profiling panel (AID 1122); conditions: CAII-A647 binding fluorescence, higher = more signal
# [5] = COS7 lysate on small-molecule microarray, probe aHis, 635 nm (AID 1123); conditions: COS7 cell lysate, fluorescence, higher = more signal;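 further: z-score combines 667nm fluorescence intensity with signal-to-noise per printed compound spot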
# [6] = probe aLAP1 signal on lysate-treated microarray – cell lysate, small-molecule microarray, COS7 lysate, primary screen (AID 1124); conditions: probe aLAP1, fluorescence, higher = more signal;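 further: lysate comes from COS7 cells expressing LAP1 and is applied at 0.3 µg/mL; score merges spot fluorescence near 667 nm with signal-to-noise over triplicate slides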
# Sam68 (KHDRBS1) = experiment: compounds binding KHDRBS1 protein – biochemical, small-molecule microarray, 635 nm fluorescence, primary screen (AID 1125); conditions: higher = more signal;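 further: score merges 667 nm channel intensity with signal to noise over triplicate slides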
# [7] = tested on: Chordin-like protein 2 (CHRDL2); experiment: compounds binding chordin-like 2 – biochemical, small-molecule microarray, 635 nm fluorescence, primary screen (AID 1126); conditions: fluorescence 635 nm, higher = more signal;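 further: printed compound slides probed with Chrdl2 protein at 4 µg/mL for 1 h at 4 C; score merges 667 nm emission intensity with signal to noise over three replicate slides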
# [8] = biological target: Concanavalin-A (Canavalia ensiformis) (UniProt P02866); experiment: compounds binding concanavalin A lectin – biochemical, small-molecule microarray, Alexa647 label, 635 nm, artefact control for SMM control protein annotation, primary screen (AID 1127); conditions: ConA-A647 binding fluorescence, higher = more signal;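 further: z combines 667 nm emission intensity with signal-to-noise across three replicate slides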
# [9] = compounds binding Alexa647 anti-His antibody – biochemical, small-molecule microarray, 635 nm fluorescence, artefact control for SMM control protein annotation, primary screen (AID 1128); conditions: higher = more signal;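 further: score merges feature fluorescence with signal-to-noise for each printed compound spot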
# [10] = tested on: Human papillomavirus type 1a E7 protein (residues 1-88); experiment: HPV1a E7 small-molecule binders, primary screen, biochemical, small-molecule microarray, residues 1-88, 635 nm (AID 1129); conditions: small-molecule microarray binding, fluorescence 635 nm; higher = more signal
# [11] = biological target: Focal adhesion kinase 1 (Homo sapiens) (UniProt Q05397); experiment: PTK2 protein binding on printed compound slides – biochemical, small-molecule microarray, 635/667 nm fluorescence, BSA, DTT, primary screen (AID 1130); conditions: 635 nm fluorescence, higher = more signal;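 further: composite of spot emission at 667 nm and signal to noise over triplicate slides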
# [12] = tested on: Fibrinogen (Alexa647-labelled); experiment: Alexa647-fibrinogen binding to printed small molecules – biochemical, small-molecule microarray, 635/667 nm fluorescence, artefact control for SMM control-protein annotation, profiling panel (AID 1131); conditions: fibrinogen-A647 binding fluorescence, higher = more signal;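 further: z-score merges 667 nm fluorescence with per-spot signal-to-noise over triplicate slides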
# [13] = biological target: Follistatin (Homo sapiens) (UniProt P19883); experiment: FST protein binding to printed compounds – biochemical, small-molecule microarray, 635/667 nm fluorescence, primary screen (AID 1132); conditions: 635 nm fluorescence, higher = more signal
# [14] = biological target: Fibroblast growth factor 2 (Homo sapiens) (UniProt P09038); experiment: basic fibroblast growth factor binding to printed compounds – biochemical, small-molecule microarray, 635/667 nm fluorescence, primary screen (AID 1133); conditions: FGF2, fluorescence 635/667, higher = more signal
# [15] = JC-1 mitochondrial potential readout, lung cancer cells – cell-based, A549, JC-1 fluorescence, basal, 24 h, 100 nL, profiling panel (AID 1138); conditions: higher = more signal;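 further: A549 lung adenocarcinoma cells under basal conditions with no added stimulus; test concentration not given here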
# Lefty1 = Lefty1 protein binding to printed compounds – biochemical, small-molecule microarray, 635/667 nm fluorescence, primary screen (AID 1139); conditions: fluorescence 635/667, higher = more signal
# [16] = tested on: wheat germ agglutinin (Triticum aestivum), Alexa647-labelled; experiment: Alexa647-WGA lectin binding to printed small molecules – biochemical, small-molecule microarray, 635/667 nm fluorescence, artefact control for SMM control-protein annotation, profiling panel (AID 1140); conditions: WGA-A647 binding, 635 nm fluorescence, higher = more signal;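 further: score merges 667 nm feature emission with signal to noise over triplicate slides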
# [17] = biological target: Luciferin 4-monooxygenase (Photinus pyralis) (UniProt P08659); experiment: inhibition of purified Photinus pyralis luciferase – biochemical, luminescence, purified enzyme, 2006 set, primary screen (AID 1141); conditions: purified firefly luciferase, SteadyGlo luminescence, 30 min; higher = more signal, called active from +8 up or from −8 down;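 further: cell-free assay with purified firefly luciferase at 100 ng per well in PBS; test concentration not given here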
# Sequence of Luciferin 4-monooxygenase (Photinus pyralis) (P08659 whole entry, looked up): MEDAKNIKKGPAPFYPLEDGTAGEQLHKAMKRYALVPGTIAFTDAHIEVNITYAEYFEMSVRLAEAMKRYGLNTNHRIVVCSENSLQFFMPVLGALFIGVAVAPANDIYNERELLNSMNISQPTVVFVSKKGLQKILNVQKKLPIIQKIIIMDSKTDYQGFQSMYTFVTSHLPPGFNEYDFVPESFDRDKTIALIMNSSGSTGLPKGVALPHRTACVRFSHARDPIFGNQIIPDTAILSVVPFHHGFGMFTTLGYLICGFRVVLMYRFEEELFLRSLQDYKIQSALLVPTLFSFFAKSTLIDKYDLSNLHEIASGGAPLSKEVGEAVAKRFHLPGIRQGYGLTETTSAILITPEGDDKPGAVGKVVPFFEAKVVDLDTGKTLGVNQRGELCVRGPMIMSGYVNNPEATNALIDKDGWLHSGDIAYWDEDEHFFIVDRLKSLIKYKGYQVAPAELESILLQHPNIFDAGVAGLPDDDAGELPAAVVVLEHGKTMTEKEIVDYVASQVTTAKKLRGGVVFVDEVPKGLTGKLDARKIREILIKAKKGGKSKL
# Sequence of Follistatin (Homo sapiens) (P19883 whole entry, looked up): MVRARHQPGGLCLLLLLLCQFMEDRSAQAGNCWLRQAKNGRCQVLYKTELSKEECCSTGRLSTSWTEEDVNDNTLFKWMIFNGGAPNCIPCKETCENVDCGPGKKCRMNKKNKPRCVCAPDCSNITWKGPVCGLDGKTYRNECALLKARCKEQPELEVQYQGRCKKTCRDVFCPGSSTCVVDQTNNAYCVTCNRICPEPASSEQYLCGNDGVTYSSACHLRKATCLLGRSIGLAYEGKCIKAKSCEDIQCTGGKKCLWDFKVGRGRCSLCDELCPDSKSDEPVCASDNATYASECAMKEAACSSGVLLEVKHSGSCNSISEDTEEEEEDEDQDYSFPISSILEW
# Sequence of Focal adhesion kinase 1 (Homo sapiens) (Q05397 whole entry, looked up): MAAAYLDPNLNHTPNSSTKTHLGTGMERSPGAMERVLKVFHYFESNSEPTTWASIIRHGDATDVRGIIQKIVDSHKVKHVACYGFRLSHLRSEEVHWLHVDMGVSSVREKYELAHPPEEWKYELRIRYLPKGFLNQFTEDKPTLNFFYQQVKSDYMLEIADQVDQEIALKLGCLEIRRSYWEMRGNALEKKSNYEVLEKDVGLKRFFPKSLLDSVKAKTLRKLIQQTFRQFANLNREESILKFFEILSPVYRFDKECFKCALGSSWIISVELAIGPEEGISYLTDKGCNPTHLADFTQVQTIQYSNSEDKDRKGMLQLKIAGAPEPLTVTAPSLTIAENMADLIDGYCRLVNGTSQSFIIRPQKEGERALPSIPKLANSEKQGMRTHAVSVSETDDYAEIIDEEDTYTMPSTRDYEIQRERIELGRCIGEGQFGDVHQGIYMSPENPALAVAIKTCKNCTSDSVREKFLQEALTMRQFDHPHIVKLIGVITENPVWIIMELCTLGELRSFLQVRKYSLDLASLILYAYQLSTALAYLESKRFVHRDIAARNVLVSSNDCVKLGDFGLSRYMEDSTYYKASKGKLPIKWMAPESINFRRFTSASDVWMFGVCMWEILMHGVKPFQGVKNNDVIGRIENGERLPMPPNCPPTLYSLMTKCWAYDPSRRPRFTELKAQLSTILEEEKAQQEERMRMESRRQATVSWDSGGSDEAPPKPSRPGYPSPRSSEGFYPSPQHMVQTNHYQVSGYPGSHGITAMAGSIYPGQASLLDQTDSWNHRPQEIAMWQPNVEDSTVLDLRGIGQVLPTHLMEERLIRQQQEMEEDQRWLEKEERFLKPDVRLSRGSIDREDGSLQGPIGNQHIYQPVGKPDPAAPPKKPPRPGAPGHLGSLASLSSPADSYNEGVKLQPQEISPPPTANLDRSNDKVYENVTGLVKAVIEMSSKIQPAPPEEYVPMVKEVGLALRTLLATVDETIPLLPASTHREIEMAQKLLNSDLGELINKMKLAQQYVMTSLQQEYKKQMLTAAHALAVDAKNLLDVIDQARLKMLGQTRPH
# Sequence of Fibroblast growth factor 2 (Homo sapiens) (P09038 whole entry, looked up): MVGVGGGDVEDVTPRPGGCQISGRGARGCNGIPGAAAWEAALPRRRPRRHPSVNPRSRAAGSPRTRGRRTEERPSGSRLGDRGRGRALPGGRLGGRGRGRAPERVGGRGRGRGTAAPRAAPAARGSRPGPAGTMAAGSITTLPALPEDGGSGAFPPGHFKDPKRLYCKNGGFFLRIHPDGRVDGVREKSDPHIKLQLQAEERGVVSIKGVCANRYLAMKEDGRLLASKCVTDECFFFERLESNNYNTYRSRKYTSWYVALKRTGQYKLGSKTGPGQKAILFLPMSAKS
# Sequence of Concanavalin-A (Canavalia ensiformis) (P02866 whole entry, looked up): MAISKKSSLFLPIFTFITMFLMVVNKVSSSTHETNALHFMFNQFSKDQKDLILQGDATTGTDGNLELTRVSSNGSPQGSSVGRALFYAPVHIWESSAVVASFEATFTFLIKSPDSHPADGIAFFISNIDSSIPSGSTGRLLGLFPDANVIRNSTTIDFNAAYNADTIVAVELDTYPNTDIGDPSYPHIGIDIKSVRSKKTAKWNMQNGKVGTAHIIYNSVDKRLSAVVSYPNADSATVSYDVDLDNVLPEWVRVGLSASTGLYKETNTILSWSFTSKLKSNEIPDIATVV
# Sequence of Albumin (Bos taurus) (P02769 whole entry, looked up): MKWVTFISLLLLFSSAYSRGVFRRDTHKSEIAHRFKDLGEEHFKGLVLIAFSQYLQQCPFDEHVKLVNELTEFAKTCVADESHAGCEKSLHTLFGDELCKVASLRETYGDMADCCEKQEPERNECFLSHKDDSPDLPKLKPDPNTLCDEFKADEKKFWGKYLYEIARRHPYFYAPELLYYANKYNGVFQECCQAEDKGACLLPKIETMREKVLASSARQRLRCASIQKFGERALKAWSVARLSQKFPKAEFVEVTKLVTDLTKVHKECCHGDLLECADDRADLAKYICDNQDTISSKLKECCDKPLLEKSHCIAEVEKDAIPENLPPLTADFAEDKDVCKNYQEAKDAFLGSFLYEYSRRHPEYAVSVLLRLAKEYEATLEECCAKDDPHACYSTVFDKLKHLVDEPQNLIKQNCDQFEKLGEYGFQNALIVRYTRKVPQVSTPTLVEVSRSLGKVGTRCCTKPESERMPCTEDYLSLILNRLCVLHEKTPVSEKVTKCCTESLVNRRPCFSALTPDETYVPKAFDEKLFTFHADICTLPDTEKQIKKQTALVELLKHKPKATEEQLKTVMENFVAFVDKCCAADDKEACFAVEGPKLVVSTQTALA
SMILES,composite z-score (Albumin (Bos taurus)),composite Z-score [1],composite z-score [2],composite z-score [3],composite z-score [4],composite z-score [5],composite z-score [6],composite z-score (Sam68 (KHDRBS1)),composite z-score [7],composite z-score [8],composite z-score [9],composite z-score [10],composite z-score [11],composite z-score [12],composite z-score [13],composite z-score [14],z-score [15],composite z-score (Lefty1),composite z-score [16],z-score [17]
COc1ccc(C(=O)Nc2cccc(CN3C(=O)[C@]4(O[C@H](CCn5cc(CCO)nn5)[C@@H]([Si](C)(C)c5ccc(OC)cc5)[C@@H]4C)c4ccccc43)c2)cc1,0.196,0.165 (inactive),0.0066,-0.0142,0.43,0.98,-0.0719,1.1,0.306,0.692,-0.0471,1.09,0.258,0.757,1.29,0.188,-1.11,0.834,0.351,-0.1 (inactive)
[N-]=[N+]=Nc1ccccc1C[C@@]1(C(=O)N2CCCCC2)N=C(c2ccc(OCCCO)cc2)O[C@@H]1c1ccccc1,0.782,0.219 (inactive),0.107,0.111,0.398,2.37,0.677,1.22,-0.687,1.12,1.63,1.2,0.98,0.95,0.72,0.11,1.13,-0.322,1.31,-2.98 (inactive)
C#CCN1[C@@H](Cc2ccc(O)cc2)C(=O)O[C@H](Cc2ccccc2)[C@@H]1/C=C/C1CC1,-0.545,0.228 (inactive),0.14,-0.14,0.117,-0.225,0.472,-0.329,0.498,-0.457,-0.0341,-0.521,-0.102,0.123,0.623,0.571,-1.76,0.165,-0.202,-0.407 (inactive)
C=CCNC(=O)[C@@H]1[C@H]2C(=O)O[C@H](c3ccccc3)[C@H](c3ccccc3)N2[C@H](c2ccc(OCCO)cc2)[C@@]12C(=O)N(C(=O)OCCOC)c1ccc(C#CCC(C(=O)OC)C(=O)OC)cc12,0.371,0.0558 (inactive),0.199,0.0278,0.637,1.37,1.05,1.31,0.665,1.09,1.67,1.16,1.31,0.603,1.24,1.48,-1.18,0.991,1.05,-0.262 (inactive)
O=C(O)[C@H]1C[C@H]2C(=O)N3CCC[C@H]3C(=O)N2[C@H]1c1ccc(O)cc1,-2.04,0.0047 (inactive),-0.368,-0.176,0.545,0.193,0.107,-0.132,-1.49,0.298,0.0617,-0.94,-0.222,-1.83,-0.374,-0.879,1.62,-0.801,-0.842,-2.53 (inactive)
CC(c1ccccc1)C(O)C1C=CC2C(=O)N(c3ccccc3)C(=O)C2N1Nc1ccccc1 (stereo not given),1.01,0.304 (inactive),0.298,-0.112,0.493,3.12,0.426,1.34,-0.298,1.11,0.546,1.28,0.476,1.03,1.03,-0.124,-1.27,0.858,1.02,-0.674 (inactive)
NCCCCCNC(=O)[C@H]1C[C@H]2C(=O)N[C@@H](Cc3ccccc3)C(=O)N2[C@H]1c1cccc(OCCO)c1,0.862,1.11 (inactive),0.144,0.0409,0.438,0.24,1.07,0.474,0.723,0.883,0.614,0.624,0.163,0.962,1.07,0.159,1.07,0.0778,0.782,-1.4 (inactive)
O=C(CS)NCCCCCNC(=O)[C@@H]1C[C@@H]2C(=O)NCC(=O)N2[C@@H]1c1ccc(O)cc1,-0.911,2 (inactive),-0.189,-0.213,0.552,0.559,0.144,0.692,0.616,0.53,1.79,0.443,0.393,-0.135,1.18,1.24,-0.977,0.269,-0.855,-1.24 (inactive)
OCC1C=C(/C=C/c2ccccc2)CN1Cc1ccccc1Br (stereo not given),0.718,0.466 (inactive),0.0694,-0.0877,0.287,0.672,-0.0831,1.01,0.402,0.94,1.5,0.278,-0.18,0.891,1.29,1.39,0.426,1.51,0.94,-1.05 (inactive)
CC(C)CCC[C@@H](C)[C@H]1CC[C@@]2(C)C3=C(CC[C@]12C)[C@@]1(C)CC[C@H](OC(=O)c2ccc(C(F)(F)F)nc2)C(C)(C)C1CC3 (stereo not given in full),0.326,-0.0967 (inactive),-0.111,-0.17,-0.0684,0.493,0.0819,0.42,0.827,0.311,0.38,0.763,0.251,0.723,0.599,0.695,0.425,0.666,0.231,-1.41 (inactive)
